Screening results: PubChem BioAssay, several laboratories
Most compounds without a hit are left out; they make up all but 1.3% or so of the library.
SRC2 inh = inhibits human steroid receptor coactivator 2. Q15596. HEK293 GAL4-SRC2 luciferase reporter, luminescence. inhibition, % at 9 µM. 370,000 tested, 0.17% active. AID 651957;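 active = inhibition above the mean inhibition of all tested compounds plus 3 SD, set per campaign, cut at about 52% in these data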;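 also: 0% = DMSO treated cells and 100% = cells given Gossypol at 36 µM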
NCOA1 inh = human NCOA1 inhibition; Q15788; HEK293 GAL4-SRC1 luciferase reporter, luminescence; inhibition, % at 3.6 µM; 360,000 tested, 0.12% active;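 active = inhibition above the campaign mean plus 3 SD, with each screening campaign given its own cutoff, cut at about 60% in these data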;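 also: 0% = DMSO treated cells and 100% = gossypol at 36 µM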
SRC3 inh = inhibitors of human steroid receptor coactivator 3 (SRC3) | HEK293 GAL4-SRC3 luciferase reporter, luminescence | inhibition, % at 3.6 µM | 360,000 tested, 0.17% active;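 active = inhibition above a per-campaign cutoff, the mean of all compounds plus 3 SD, cut at about 60% in these data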;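 also: 0% = DMSO-treated cells and 100% = gossypol-treated cells at 36 µM; higher means less SRC3-driven luciferase light from the GAL4 reporter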
NR5A2 inv ag = NR5A2 inverse agonism in reporter assay | HEK293T StAR-luciferase reporter, LRH-1 transfected, 24 h | inhibition, % at 3.6 µM | 360,000 tested, 0.13% active | AID 602396;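 active = inhibition above the mean inhibition of all tested compounds plus 3 SD, cut at about 73% in these data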;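 also: 0% = DMSO wells and 100% = reporter-only cells lacking LRH-1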
Target sequence (O00482 whole entry, looked up): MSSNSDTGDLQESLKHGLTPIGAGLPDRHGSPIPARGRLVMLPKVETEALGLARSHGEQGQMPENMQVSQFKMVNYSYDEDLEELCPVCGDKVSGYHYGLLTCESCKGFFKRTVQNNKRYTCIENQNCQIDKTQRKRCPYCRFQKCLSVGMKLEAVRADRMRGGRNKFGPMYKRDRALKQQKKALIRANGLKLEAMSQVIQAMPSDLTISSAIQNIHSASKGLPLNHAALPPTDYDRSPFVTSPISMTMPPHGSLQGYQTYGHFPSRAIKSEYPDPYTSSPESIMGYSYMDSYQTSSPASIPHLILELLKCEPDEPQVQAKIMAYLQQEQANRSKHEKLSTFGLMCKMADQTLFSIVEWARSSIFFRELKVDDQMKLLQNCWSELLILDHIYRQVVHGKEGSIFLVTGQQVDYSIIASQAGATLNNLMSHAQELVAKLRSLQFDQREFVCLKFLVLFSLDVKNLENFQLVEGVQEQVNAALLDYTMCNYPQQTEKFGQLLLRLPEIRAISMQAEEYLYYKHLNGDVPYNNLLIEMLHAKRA
Gli-Sufu block = antagonists of Gli-Sufu signaling; Sufu-KO-LIGHT fibroblasts, Gli luciferase reporter luminescence; inhibition, % at 5 µM; 340,000 tested, 0.74% active; AID 588413;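 active = inhibition above about 55%, limit read from the data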;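 also: 0% = DMSO-treated cells and 100% = wells with medium but no cells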
NR2F2 inh = blocks human COUP-TFII nuclear receptor. P24468. HEK293T NGFI-A luciferase reporter, luminescence. inhibition, % at 8.6 µM. 370,000 tested, 0.7% active. AID 686940;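 active = inhibition above a per-plate cutoff, mean inhibition of test wells between control levels plus 3 SD, cut at about 38% in these data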;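 also: cells cotransfected with COUP-TFII expression vector driving the NGFI-A reporter; 0% = median of COUP-TF2 test wells and 100% = reporter-only cells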
Gli-Sufu confirm = confirmation of Gli-SUFU pathway antagonists | shares compounds with Gli-Sufu block | Sufu-KO-LIGHT cells, Gli luciferase reporter, luminescence | inhibition, % at 5 µM | 2,500 tested, 40% active;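 active = mean inhibition at 5 µM reaching about 45%, limit read from the data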;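 also: plate controls were DMSO-treated cells for no effect and wells lacking cells for full effect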
Gli cytotox = counter-screen for Gli-SUFU antagonists: cytotoxicity; shares compounds with Gli-Sufu block; Sufu-KO-LIGHT cells cytotoxicity, ATP luminescence; cytotoxicity, % at 5 µM; 2,500 tested, 32% active;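 active = mean cytotoxicity at 5 µM above about 25%, limit read from the data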;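 also: cells exposed to compound overnight for roughly 16 to 18 hours; plate controls were DMSO wells with cells for no effect and medium without cells for full effect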
Wnt3a cs = inhibits Wnt3a reporter, counter-screen for Gli-SUFU antagonists; AID 651995; Wnt-LIGHT cells, Wnt3a-driven luciferase reporter, luminescence; shares compounds with Gli-Sufu block; inhibition, % at 6.25 µM; 2,500 tested, 20% active;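 active = mean inhibition above about 25%, limit read from the data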
* marks the source's active call; other numbers are inactive results; / = no result given.

SMILES	SRC2 inh	NCOA1 inh	SRC3 inh	NR5A2 inv ag	Gli-Sufu block	NR2F2 inh	Gli-Sufu confirm	Gli cytotox	Wnt3a cs
O=C(NCc1ccc(F)c(F)c1)C1CCC(CNS(=O)(=O)c2cccc3cccnc23)CC1 (stereo unspecified)	4.0	/	/	/	/	5.6	/	/	/
C=C1C(=O)OC2C=C(CO)C3OC3C3OC3(C)CC(OC(=O)/C(=C/C)COC(C)=O)C12 (stereo unspecified)	-39.2	-116.2	-67.4	-11.1	68.3*	13.5	61.4*	19.2	57.4*
CCOC(=O)C1(CCc2ccccc2)CCN(Cc2cccc3nccnc23)CC1	13.1	7.3	13.7	-5.6	54.7	5.4	30.0	4.3	-57.8
COc1ccccc1NC(=O)N1CCCC1C(=O)NCC1CCCO1 (stereo unspecified)	10.9	3.1	-6.3	14.0	50.3	-4.8	25.4	8.6	-7.1
Cc1nn(-c2ccccc2)c(C)c1/C=N/NC(=O)c1cc(-c2cccs2)[nH]n1	13.3	-12.4	1.0	4.7	50.0	-66.2	61.3*	59.6*	-61.5
Cc1cccnc1NC(=O)c1ccc(Cl)c(S(=O)(=O)N2CCCC2)c1	-5.2	1.7	-6.0	14.1	-11.1	11.2	/	/	/
CCOC(=O)[C@]12CCCCC/C=C\1N(Cc1ccc(OC)cc1)C(=O)[C@H]2CC(=O)NCc1ccccc1	-2.7	/	/	/	/	9.1	/	/	/
O=C(CSC(=S)N1CCCC1)c1cc(Br)cc(Br)c1O	-1.4	/	/	/	85.4*	4.1	9.3	9.3	-28.8
COc1ccc(-c2nnc(SCC(=O)Nc3cccc4ccccc34)n2Cc2ccco2)cc1	18.1	/	/	/	/	-14.4	/	/	/
COc1ccc(-c2nc(CN3CCN(c4ccccc4OC)CC3)c(C)o2)cc1	0.0	2.2	12.2	-4.4	42.8	-4.5	/	/	/
C[n+]1cc(-c2ccccc2)n2c1CCCCC2	/	-16.6	6.4	6.3	19.6	/	/	/	/
O=C(N/N=C/c1c(O)ccc2ccccc12)c1ccc[n+](CCO)c1	-9.7	-13.6	-1.9	30.6	3.9	6.3	/	/	/
CCN(Cc1ccc(NC(C)=O)cc1)CC1CCCN(CCc2cccc(OC)c2)C1 (stereo unspecified)	1.4	-10.3	10.0	8.4	61.1*	6.3	21.8	11.8	50.4*
C=CCN1C(=O)[C@@H](CC(=O)NCCCC)[C@]2(C(=O)OCC)CCCCC/C=C/12	6.8	/	/	/	/	-9.7	/	/	/
CCOC(=O)N1CCN(C(=O)c2ccccc2NC(=O)c2ccc(C(C)(C)C)cc2)CC1	-22.0	-23.1	14.1	5.7	-5.0	7.6	/	/	/
COCCn1c(SCCCc2ccccc2)nc2c1c(=O)[nH]c(=O)n2C	-15.1	-2.6	-7.7	-8.6	7.9	4.3	/	/	/
CCOC(=O)C1(CCCc2ccccc2)CCN(Cc2nccn2CC)CC1	-17.4	-3.3	9.5	3.4	50.2	29.2	33.4	10.2	-16.7
N=c1ccn2c(n1)O[C@H]1[C@H](O)[C@@H](CO)O[C@H]12	15.6	-20.8	-10.4	-6.3	60.1*	-8.2	45.9*	12.8	40.6*
COc1ccc2c(c1)CN1CN(C3CCCC3)S(=O)(=O)CC21 (stereo unspecified)	7.2	/	/	/	/	2.2	/	/	/
COc1ccc(CN2C(=O)N3Cc4ccc(C)cc4C3CS2(=O)=O)cc1 (stereo unspecified)	23.4	/	/	/	/	-8.3	/	/	/
C(=C\c1ccccc1)/CSc1nnc(Cc2cccs2)n1-c1ccccc1	18.7	/	/	/	/	3.8	/	/	/
CCN(CC)CCN1C(=O)c2oc3ccccc3c(=O)c2C1c1ccc(C)cc1 (stereo unspecified)	5.7	-9.8	-9.6	3.6	80.0*	-14.2	21.9	-6.0	-22.1
O=S1(=O)c2c(NCc3ccco3)cccc2Oc2ccccc2CN1Cc1cn(Cc2ccc(Cl)cc2)nn1	-26.6	/	/	/	/	-2.7	/	/	/
COc1cc2c(c(OC)c1OC)-c1ccc(N(C)CC(OC)OC)c(=O)cc1[C@@H](NC(C)=O)CC2	9.2	-25.8	4.0	17.7	57.3*	-52.9	58.0*	33.5*	-74.5
CCOc1ccc(NC(=O)CCNC(=O)C2CCN(S(=O)(=O)c3ccccc3)CC2)cc1	16.1	-10.8	-4.4	5.3	57.3*	3.2	13.9	25.6*	-26.2
CC1(C)CC(=O)c2c(noc2-c2ccccc2)C1	-32.0	-9.5	1.8	12.6	75.2*	-18.4	19.7	28.4*	-47.4
